# CBFb RUNX1 block: inhibitors of human CBF-beta and RUNX1 interaction. AID 1477. AlphaScreen CBFb-His/RUNX1-biotin binding, biochemical. 230,000 tested, under 10 active. Potency, µM (titrated, usually from 59.8 µM), inactives show at the top dose activity, negative = inhibition, most hits filed as inhibitors; further: % of control where 0% means no effect
# Target sequence (Q01196 whole entry, looked up): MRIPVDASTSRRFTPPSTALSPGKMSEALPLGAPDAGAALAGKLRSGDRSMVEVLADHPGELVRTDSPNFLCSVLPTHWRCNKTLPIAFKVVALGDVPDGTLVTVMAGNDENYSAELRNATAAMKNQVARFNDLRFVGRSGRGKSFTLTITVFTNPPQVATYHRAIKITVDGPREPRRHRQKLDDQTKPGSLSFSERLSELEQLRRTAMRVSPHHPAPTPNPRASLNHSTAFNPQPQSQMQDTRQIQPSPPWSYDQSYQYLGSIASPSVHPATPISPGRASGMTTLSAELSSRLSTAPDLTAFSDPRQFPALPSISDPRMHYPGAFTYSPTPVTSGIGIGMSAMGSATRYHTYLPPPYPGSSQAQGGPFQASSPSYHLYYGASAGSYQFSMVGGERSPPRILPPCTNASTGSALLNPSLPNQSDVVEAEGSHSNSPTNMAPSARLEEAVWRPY
# Target sequence (Q13951 whole entry, looked up): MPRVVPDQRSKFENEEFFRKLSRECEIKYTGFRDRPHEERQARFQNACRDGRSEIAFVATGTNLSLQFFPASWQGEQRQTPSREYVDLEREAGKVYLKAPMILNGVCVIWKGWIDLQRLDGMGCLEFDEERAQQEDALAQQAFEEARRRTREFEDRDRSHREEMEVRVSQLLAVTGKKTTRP
#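 Interaction loss through any mechanism counts as activity. Pre-formed complex of His-CBF-beta and biotin-RUNX1 (30 nM apiece) is incubated with compound 15 min, then with 50 ng nickel and 50 ng streptavidin beads for 90 min before AlphaScreen detection.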
# ALDH1A1 block: blocks purified human ALDH1A1 activity; Potency, µM (doses to about 75.3 µM), for inactives: at the highest dose activity, negative = inhibition, usual class: inhibitors; 7.3% of 220,000 active; Purified ALDH1A1, NADH fluorescence, propionaldehyde substrate; AID 1030; active means well fitted inhibition curve with a large enough effect, not every such curve was filed as active; inconclusive means small, poorly fitted or top-dose-only effect, or another doubt; inactive means no such curve, though single readings can be large or run the other way;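 further: potency means the concentration at half of the fitted maximal effect; plate controls were no enzyme wells and a reference inhibitor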
# PNC assembly inh: blocks assembly of the perinucleolar compartment. PC3M PTB-GFP, PNC prevalence imaging, 16 h; stronger effect = lower value. activity change (PNC), negative = inhibition, % at 10 µM. 3.1% of 140,000 active;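 active means readout at or below -70, meaning at least 70% loss of cells showing the perinucleolar compartment, a nuclear body marking cancer cells; inconclusive means readout between -30 and a set limit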;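 further: plate controls were DMSO wells for no effect and camptothecin positive control wells for full effect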
#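 Compounds are pinned in duplicate onto adhered PC3M cells stably expressing GFP-tagged PTB and incubated 16 h at 37 C. Cells are then fixed, nuclei stained with Hoechst, and PNC-positive cells counted.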
# HTT cytoprotect: protects HTT-Q103 PC12 cells, measured by ATP; Potency, µM (top dose mostly 56.4 µM), inactives show cytoprotection (ATP increase), hits mostly activators; PC12 HTT-Q103 induced, cytoprotection, ATP luminescence, 40 h; 0.14% of 230,000 active; AID 1471; further: potency means the concentration at half of the fitted maximal effect; % of control where 0% means no effect; nearly all actives have a fitted effect of over 45% in size
#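 Rat PC12, Q103 Htt exon1-GFP fusion, ecdysone promoter; tebufenozide inducer 100 nM final; compound titration; qHTS, 1500 cells/well; ATPlite luminescent read.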
# HPGD inh: HPGD (human) dehydrogenase inhibition; P15428; purified HPGD, NADH fluorescence kinetic, PGE2 substrate; Potency, µM, without a hit: at the highest dose activity change, negative = inhibition, usual class: inhibitors; 4.3% of 150,000 active; AID 894; active means well fitted inhibition curve with a large enough effect, not every such curve was filed as active; inconclusive means small, poorly fitted or top-dose-only effect, or another doubt; inactive means no such curve, though single readings can be large or run the other way; further: potency means the concentration at half of the fitted maximal effect; on the % scale 0 is the no-effect control and ±100 the full control effect
#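 NADH formation kinetics: reaction with 30 uM PGE2 and 1 mM NAD+ (final), 20 nM enzyme, Tris-HCl pH 8 with Tween 20, after 15 min compound preincubation at room temperature. Fluorescence change, last versus first of five reads.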
# HttQ103 aggreg: inhibitors of mutant huntingtin aggregate formation in PC12 cells | AID 1688 | 1.1% of 220,000 active | Potency, µM (doses to about 46.1 µM), for inactives: at the top dose activity change, negative = inhibition, usual class: inhibitors | PC12 HttQ103-GFP aggregates, Acumen cytometry, 40 h; further: potency means the concentration at half of the fitted maximal effect; on the % scale 0 is the no-effect control and ±100 the full control effect; nearly all actives have a fitted effect of over 60% in size
#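 Read-out: GFP aggregate count by laser scanning cytometer (488 nm excitation, 500-530 nm emission, 1–25 µm objects >6 SD above background). Cells: PC12, inducible HTTex1-Q103-GFP, 100 nM tebufenozide; compounds titrated.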
# * marks the source's active call; other numbers are inactive results; ? = inconclusive; · = no result given; ! = a repeat was not active; [ ] = dose if it differs, or a comment. In the library only some 11% were active in any assay of this set; here they are far more common. Unless noted, the call rests on the fitted dose curve; in most records, active means well fitted curve in the direction sought with a large enough effect; inconclusive means small, poorly fitted or top-dose-only effect, or another doubt; inactive means no such curve, though single readings can be large; an effect the other way counts as inactive or inconclusive.
SMILES,CBFb RUNX1 block,ALDH1A1 block,PNC assembly inh,HTT cytoprotect,HPGD inh,HttQ103 aggreg
CCCn1c2ccccc2c2nnc(SCC(=O)Nc3nnc(CC(=O)OCC)s3)nc21,-4%,-7%,20,-4%,-8%,11%
CN(C)c1ncnc2ccc(-c3cccc(NS(C)(=O)=O)c3)cc12,·,27%,·,-131%,·,·
Clc1ccc(C2CC(c3ccccc3)Nc3ncnn32)cc1 (centres undefined),4%,1%,-30,-7%,0%,-14%
Cc1cc(C(=O)NCc2cccs2)c(C)o1,6%,-10%,15,-8%[1.9 µM],16µM*,31%
Cc1cc2c(=O)[nH]c(N)nc2nc1C,·,9%[13.5 µM],·,17%[10 µM],-3%,·
CCN(C(=O)COC(=O)/C=C/c1cccc([N+](=O)[O-])c1)c1ccccc1,4%,14µM*,·,-22%,·,-6%
Cc1ccc(S(=O)(=O)C2(C(=O)N3CCCCCC3)CC2)cc1,-1%,7.1µM*,-28,-4%,13µM*,-11%
CCOC(=O)c1c(NC(=O)C2CC2)sc2c1CC(C)(C)OC2,11%,·,·,-3%[10 µM],·,-2%[9.22 µM]
O=C(O)c1c(Cl)c(Cl)c(Cl)c(Cl)c1C(=O)Nc1ccc2cn[nH]c2c1,·,9%[13.5 µM],·,-11%[10 µM],-8%,·
COc1ccccc1N=Nc1nc(-c2ccccc2)c(-c2ccccc2)[nH]1,·,22µM*,-18,18%[1.9 µM],-11%,?
O=C(O)[C@H]1CN(CCCP(=O)(O)O)CCN1,-8%[21.7 µM],0%,·,?,-9%,·
C=C/C1=C/Cc2ccccc2C(C[N+](=O)[O-])C(C(=O)OC)(C(=O)OC)C1 (centres undefined),5%[13.1 µM],-8%[13.5 µM],·,-41%[10 µM],·,·
CCNC(=O)C(C)Oc1ccc(Cl)cc1Cl (centres undefined),4%,-13%,·,-16%,·,3%
COC(=O)c1ccc(C(NC(=O)OCc2ccccc2)/C(=C/[C@@H](C)C(=O)NC2CCCCC2)c2cccnc2)cc1 (some centres undefined),6%,-2%,·,-6%,-19%,·
Cc1noc(C)c1COC(=O)/C=C/c1ccccc1Cl,7%,-1%,·,-35%,·,3%
CCCOc1ccccc1-c1nc2n[nH]nc2c(=O)[nH]1,4%,20µM*!,·,?,8.9µM*,12%
O=C1/C(=C/c2ccncc2)SC(=S)N1Cc1ccccc1,-15%,·,·,-14%[10 µM],·,10%[9.22 µM]
O=[N+]([O-])c1cc2oc3c(c2c(C=NCc2ccccc2)c1O)CCCC3,-10%,?,18,11%[10 µM],-15%,26%
Cn1cc(Br)c(C(=O)N/N=C/c2cccc(OC3CSC3)c2)n1,6%,-5%,41,·,?,-3%
COc1cc(C(=O)NCc2ccccc2)cc(Br)c1OC,6%,3%,?,·,22µM*,-27%
c1ccc(CCNc2ncnc3c2cnn3-c2ccccc2)cc1,10%,?,18,20%[0.074 µM],16µM*,-13%
O=C(O)c1cccc(N/N=C/C2=C(Cl)c3cc(Cl)ccc3SC2)c1,?,20µM*,·,-3%,·,0%
CCc1ccc(OCC(=O)c2c(O)c3ccccc3oc2=O)cc1,22%,?,·,-55%,·,0%
COc1ccc(C(=O)CSc2cc(C)nc3nc(C)nn23)cc1OC,9%,?,28,13µM*,-6%,·
CCn1c(O)c(N=NC(=S)NCC2CCCO2)c2ccccc21 (centres undefined),?,0.5µM*,·,-62%,·,?
SMILES,CBFb RUNX1 block,ALDH1A1 block,PNC assembly inh,HTT cytoprotect,HPGD inh,HttQ103 aggreg
CCOC(=O)C1=C(C)C(c2ccccc2OC)NC(=S)N1 (centres undefined),-12%,3.5µM*,?,-13%,-10%,15%
COc1cccc(/C=N/Nc2ncnc3scc(-c4ccccc4)c23)c1O,-25%,4%,-101*,·,20µM*,8.9µM*
Fc1ccccc1-n1[nH]nnc1=S,2%,2.2µM*,35,5%,25µM*,-4%
COc1ccccc1OCCSc1nc(N)cc(N)n1,1%,8%,-100*,-3%[10 µM],-11%,-15%
CCOc1cc(/C=C2/C(=O)N(c3ccccc3)N=C2C)ccc1OC(=O)c1ccco1,-10%,?,-22,-9%,8.9µM*,1%
Cc1ccc(C2NCCS2)cc1 (centres undefined),0%,7%,·,·,·,-10%
O=C(O)/C=C\C(=O)Nc1ccc(N2CCN(c3ccc(Cl)c(Cl)c3)CC2)cc1,-9%,6.3µM*,·,-13%[10 µM],·,21%[9.22 µM]
O=C(NCCc1ccccc1)c1ccco1,-17%,-3%,233,-5%[10 µM],-20%,-16%
COc1ccc(CN2CCN(CC(O)Cn3c4ccccc4c4ccccc43)CC2)cc1 (centres undefined),-19%,4%,-102*,-8%[10 µM],-8%,?
COc1ccc(C2CC(C(F)(F)F)n3nc(C(=O)NCc4c(C)nn(C)c4C)c(Cl)c3N2)cc1 (centres undefined),4%,-6%,57,-12%,-27%,8.9µM*
COc1ccc(S(=O)(=O)Nc2cc(C)c(O)cc2C(C)C)cc1,5%,-8%,-20,2%[10 µM],-18%,6%
C=CCn1cccc(/C=C/C(=O)c2ccc(C(C)(C)C)cc2)c1=S,-26%,?,48,·,-21%,25µM*
COC(=O)C1=C(C)N(CCc2c[nH]c3ccccc23)C(=O)/C1=C\N(C)C,-3%,13µM*,·,-23%,·,-12%[9.22 µM]
Cc1ccc(-c2ccc(/C=C3\SC(N4CCOCC4)=NC3=O)o2)cc1,-6%,?,·,2.8µM*,·,0%
O=[N+]([O-])c1ccc(C(=S)N2CCN(Cc3ccccc3)CC2)cc1,-9%,14µM*,-27,15%[10 µM],-22%,-6%
COc1ccc(O[C@H]2C=C[C@@H](c3ccccc3)O[C@H]2COC(=O)CC/C(C)=N\OC[C@@H](O)COCc2ccco2)cc1,0%[13.1 µM],-15%[13.5 µM],·,-42%[10 µM],·,·
C=CCN(C(C(=O)OC)C(C)C)S(=O)(=O)CCl (centres undefined),0%,·,·,·,·,·
CC[C@@]1(c2ccccc2)NC(=O)N(C)C1=O,·,·,·,16%,·,-3%
CC(C)Nc1nnc(SCc2cc(=O)n3ccsc3n2)s1,-16%,?,·,?,·,?
CC(C)c1cc(NC(=O)CSc2nnc(-c3ccccc3F)n2C)on1,1%,?,-100*,-6%[0.074 µM],-1%,-5%
Cc1[nH][nH]c(=O)c1C(c1c(C)[nH][nH]c1=O)c1cn(Cc2ccc(F)cc2)c2ccccc12,?,1.4µM*,-29,·,-6%,25%

# Compound activity from PubChem.
